For test [1], the target named is Luciferin 4-monooxygenase (Photinus pyralis) (UniProt P08659). As to the kind of experiment: CCTE_Simmons_QuantiLum_inhib_2: CCTE's Firefly Luciferase Inhibition Assay, Simmons Lab (AID 2283767).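 For AC50: potency for inhibitors that lower luciferase luminescence relative to DMSO.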 The procedure, abridged: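 Cell-free QuantiLum luciferase, 5 ng/well; compounds 5 nM–87.5 uM final, 8 conc, 0.5% DMSO; 30 min, 37C, dark. Detection reagent (150 uM D-luciferin, 147 uM dATP, CoA, DTT, pH 7.8 final) injected per well, kinetic luminescence. Triplicate biological replicates.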

The nature of test [2]: ACEA_AR_agonist_AUC_viability: ACEA Biosciences xCELLigence Real-Time Cell Analysis on Androgen Receptor Agonism for Viability (AID 2283775).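 For AC50: viability read 80 hours after compound addition.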 The essentials: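 Viability endpoint from xCELLigence impedance in 22Rv1 prostate cells at 80 h. Eight-point series, 100 uM maximum final.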
Test [3] is described as follows: ACEA_AR_antagonist_AUC_viability: ACEA Biosciences xCELLigence Real-Time Cell Analysis on Androgen Receptor Antagonism for Viability (AID 2283776).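 Note: 22Rv1 human prostate cancer cells growing on impedance electrode plates; area under impedance growth curve at 80 h after dosing as viability; hits lower the growth signal relative to DMSO meaning cytotoxicity.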 The procedure, abridged:
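Real-time electrical impedance tracks 22Rv1 proliferation after continuous compound exposure (top 100 uM final, 1:4 steps, 8 concentrations). The 80 h area-under-curve serves as the cytotoxicity readout relative to DMSO.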

Test [4] in a line: STM_H9_OrnCyssISnorm_ratio: Stemina devTOX quickPredict H9 human embryonic stem cell (hESC)-based Assay for Ornithine (ORN):Cystine (CYSS) Ratio (AID 2283714). The essentials:
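Ratio of internal-standard-normalized ornithine to cystine, measured by UPLC-HRMS in spent media from the last 24 h. H9 cells kept pluripotent, dosed 72 h with daily media and compound renewal; DMSO 0.1% serves as baseline.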

For test [5], the target named is zebrafish Estrogen Receptor (ESR1), esr1 (gene 259252) (UniProt P57717). Put plainly: ATG_zfER1_XSP1: Attagene TRANS-FACTORIAL Multi-Species (XSP1) HepG2 Assay for zebrafish Estrogen Receptor (ESR1) (AID 2283772). The procedure, abridged:
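Reporter mRNA induction, gauged via RT-PCR/capillary electrophoresis fluorescence relative to DMSO controls, in HepG2 cells transiently carrying GAL4-UAS reporter units; 24 h dosing.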

Test [6] relates to zebrafish Estrogen Receptor (ESR2B), gene 317733. As to the kind of experiment: ATG_zfER2b_XSP1: Attagene TRANS-FACTORIAL Multi-Species (XSP1) HepG2 Assay for zebrafish Estrogen Receptor (ESR2B) (AID 2283773). The procedure, abridged:
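Medium contained 3 nM 6-alpha-fluorotestosterone. Reporter mRNA induction by exogenous zebrafish ER2b-Gal4 chimera was read 24 h post-dose in transiently transfected HepG2 cells, using RT-PCR, fluorescent labelling, HpaI digestion and capillary electrophoresis.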

Test [7] has as its system frog Estrogen Receptor (ESR2), gene 100174814. Put plainly: ATG_frER2_XSP1: Attagene TRANS-FACTORIAL Multi-Species (XSP1) HepG2 Assay for frog Estrogen Receptor (ESR2) (AID 2283774). The essentials: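 Reporter mRNA from a multiplexed TRANS system, measured by RT-PCR with fluorescent labelling and capillary electrophoresis, 24 hours after chemical exposure. Human HepG2 liver cells carried exogenous frog ER-Gal4 chimera; medium included 3 nM 6-alpha-fluorotestosterone; increases versus DMSO analysed.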

Test [8] has as its system frog Estrogen Receptor (ESR1), gene 398734. Put plainly: ATG_frER1_XSP1: Attagene TRANS-FACTORIAL Multi-Species (XSP1) HepG2 Assay for frog Estrogen Receptor (ESR1) (AID 2283777). Here is the method: ATG_XSP1_multi-species_TRANS is a cell-based, multiplexed assay created by modifying the existing Attagene TRANS-FACTORIAL system to include a panel of nuclear receptors from some or all the following species: human (Homo sapiens), mouse (Mus musculus), frog (Xenopus laevis), zebrafish (Danio rerio), chicken (Gallus gallus), and turtle (Chrysemys picta). The ECOTOX-FACTORIAL format uses HepG2, a human liver cell line, with measurements taken at 24 hours after chemical dosing in a 24-well plate. Xsp1 included 3 nM 6-alpha-fluorotestosterone to partially stimulate the androgen receptor.ATG_frER1_XSP1 is one of 29 assay components measured or calculated from the ATG_XSP1_multi-species_TRANS assay. It is designed to make measurements of mRNA induction, a form of inducible reporter, as detected with fluorescence intensity signals by Reverse transcription polymerase chain reaction (RT-PCR) and Capillary electrophoresis technology.The assay endpoint ATG_frER1_XSP1 was analyzed in the positive analysis fitting direction relative to DMSO as the negative control and baseline of activity. […] Furthermore, this assay endpoint can be referred to as a primary readout, because this assay has produced multiple assay endpoints where this one serves a reporter gene function. […]

A short description of test [9]: STM_H9_CystineISnorm_perc: Stemina devTOX quickPredict H9 human embryonic stem cell (hESC)-based Assay for Cystine (CYSS) Metabolite Biomarker, Normalized (AID 2283713; active = hit-call score of the fitted dose curve at least 0.9, where 1 is the maximum; inactive = score below 0.9). The procedure, abridged: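 UPLC-HRMS read-out: endogenous cystine peak area in spent medium, normalized to isotope-labeled internal standard and to median of 0.1% DMSO controls. Pluripotent H9 cells, 72h exposure, daily medium/compound replenishment; medium from last 24h sampled.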

Test [10] can be described thus: Tanguay_ZF_120hpf_ActivityScore_legacy: (Legacy) Oregon State University Tanguay Lab 120 Hour Post-fertilization zebrafish Assay Score for Activity (AID 2283742). The procedure, abridged: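 Binary scoring of mortality and morphology by brightfield at 24 and 120 hpf, summarised into one activity score from 18 components relative to DMSO. Wild-type Tropical 5D zebrafish, chorion removed at 4 hpf, static exposure 6–120 hpf, 28 °C.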

Inconclusive results are not listed. The source made the active and inactive calls. Rule for the calls, unless noted: active = hit-call score of the fitted dose curve at least 0.9, where 1 is the maximum; inconclusive = response in the unintended direction; inactive = score below 0.9.

By AC50 is commonly meant the concentration at which the activity in the assay is half-maximal.

Chain of Luciferin 4-monooxygenase (Photinus pyralis) (P08659 whole entry, looked up): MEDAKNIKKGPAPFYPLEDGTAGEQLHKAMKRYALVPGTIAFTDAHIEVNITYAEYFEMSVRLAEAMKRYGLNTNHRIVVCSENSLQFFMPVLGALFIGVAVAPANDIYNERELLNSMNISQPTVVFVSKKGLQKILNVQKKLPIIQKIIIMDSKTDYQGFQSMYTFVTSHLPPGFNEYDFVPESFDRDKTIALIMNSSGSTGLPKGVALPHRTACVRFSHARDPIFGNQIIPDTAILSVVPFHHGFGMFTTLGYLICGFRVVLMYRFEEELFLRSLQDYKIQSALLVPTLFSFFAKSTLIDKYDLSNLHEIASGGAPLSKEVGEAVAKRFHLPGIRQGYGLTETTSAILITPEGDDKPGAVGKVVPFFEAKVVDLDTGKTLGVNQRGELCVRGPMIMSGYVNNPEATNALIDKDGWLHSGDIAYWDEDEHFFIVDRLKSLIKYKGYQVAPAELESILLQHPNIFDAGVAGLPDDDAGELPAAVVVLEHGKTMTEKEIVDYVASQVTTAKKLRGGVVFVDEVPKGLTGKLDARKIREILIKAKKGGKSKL
Chain of zebrafish Estrogen Receptor (ESR1), esr1 (gene 259252) (P57717 whole entry, looked up, the tested form may be a part): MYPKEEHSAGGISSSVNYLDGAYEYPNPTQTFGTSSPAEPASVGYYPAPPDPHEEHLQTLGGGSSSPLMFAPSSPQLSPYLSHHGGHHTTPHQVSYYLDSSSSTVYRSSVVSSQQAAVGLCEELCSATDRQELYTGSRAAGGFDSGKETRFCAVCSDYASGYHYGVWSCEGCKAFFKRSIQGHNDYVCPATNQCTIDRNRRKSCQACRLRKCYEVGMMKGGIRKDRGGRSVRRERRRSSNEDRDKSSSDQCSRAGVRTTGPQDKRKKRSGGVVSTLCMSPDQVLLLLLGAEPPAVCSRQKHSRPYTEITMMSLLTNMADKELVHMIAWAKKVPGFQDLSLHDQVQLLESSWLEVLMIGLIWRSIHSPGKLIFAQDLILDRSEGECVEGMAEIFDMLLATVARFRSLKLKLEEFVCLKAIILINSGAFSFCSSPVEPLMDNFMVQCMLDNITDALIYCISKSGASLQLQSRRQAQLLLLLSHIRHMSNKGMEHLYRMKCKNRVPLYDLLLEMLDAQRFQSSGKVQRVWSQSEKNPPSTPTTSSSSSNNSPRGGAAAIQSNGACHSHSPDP

With `CCOC(=O)c1ccc(N)cc1`, the compound was classed as inactive in [1], in test [2] and in [3].

Regarding `CN(C)c1cccc(O)c1`, in [1], the concentration at half-maximal activity (AC50) is 40.6 µM (active). In addition, the compound was classed as inactive in [3].

Take `CCCCCC(C=O)=Cc1ccccc1`: in [1], the result was inactive.

Consider `CCCCCCCCC=CCCCCCCCC1=NCCN1CCO`, for which the compound was called inactive in [1], in test [2] and in test [3].

Regarding `CCc1ccc(O)cc1`, the outcome in [1], in test [2] and in test [3] was inactive.

For `CCOc1ccc(N=Nc2ccc(C=Cc3ccc(N=Nc4ccc(OCC)cc4)cc3S(=O)(=O)O)c(S(=O)(=O)O)c2)cc1`, the result in test [1] was inactive.

For the compound `CCc1cc(Cc2cc(CC)cc(C(C)(C)C)c2O)c(O)c(C(C)(C)C)c1`, the result in test [1] was inactive. Also, the AC50 in test [2] is 24.3 µM (active); in test [3], 22.9 µM (active).

As to `Cc1cc(S(=O)(=O)O)ccc1N=Nc1c(O)ccc2ccccc12`, the concentration at half-maximal activity (AC50) in test [1] was 27.8 µM (active). Further, in test [2], the compound was classed as inactive.

Take `CCCCCCCCc1ccc(S(=O)(=O)O)cc1`: the outcome in test [1], in test [2] and in test [3] was inactive.

As for `Oc1ccc2cc(SSc3ccc4cc(O)ccc4c3)ccc2c1`, the call in test [1] was inactive.

Turning to `COc1ccc(N=Nc2cc(C)c(N=Nc3ccc(S(=O)(=O)O)cc3)cc2OC)cc1`, the AC50 in test [1] was 53.8 µM (active).

As to `O=C1c2ccccc2C(=O)c2c(O)ccc(O)c21`, in test [4], the AC50 is 10 µM (active).

For the compound `CCOc1ccccc1O`, the result in [1] and in [2] was inactive.

`CC(CN=Cc1ccccc1O)N=Cc1ccccc1O` (stereo not given): the compound was classed as inactive in [1]. The AC50 is 6.64 µM (active) in test [2] and 4.63 µM (active) in test [3].

Turning to `O=C(O)CCCCCCCCC(=O)O`, in [1], the result was inactive. Besides, the half-maximal activity concentration (AC50) in test [2] is 2.76 µM (active); in test [3] it was 2.07 µM (active).

As for `O=C(Nc1ccc2c(O)c(N=Nc3ccc(N=Nc4ccc(S(=O)(=O)O)cc4)cc3)c(S(=O)(=O)O)cc2c1)c1ccccc1`, the AC50 in [1] was 20.7 µM (active). In addition, the compound was classed as inactive in [2].

For the compound `[O-]n1ccccc1=S.[O-]n1ccccc1=S.[Zn+2]`, the compound was classed as inactive in [1]. Moreover, the half-maximal activity concentration (AC50) is 11.8 µM (active) in test [2] and 22.9 µM (active) in test [3].

With `Cc1cc(C)nc(NS(=O)(=O)c2ccc(N)cc2)n1`, the call in test [1] was inactive.

As to `C=C1CC[C@H](O)C/C1=C/C=C1\CCC[C@]2(C)[C@@H]([C@H](C)/C=C/[C@H](C)C(C)C)CC[C@@H]12`, the compound was called inactive in [1] and in test [2].

As to `CSCCC=O`, the compound was called inactive in test [1].

In the case of `CCCCC(CC)COC(=O)c1ccc(O)cc1` (stereo not given), the compound was called inactive in test [1], in test [5] and in test [2]. Moreover, the AC50 in test [6] was 3.67 µM (active); in test [7] it was 0.86 µM (active); in [8] it was 1.91 µM (active).

Turning to `CS(=O)(=O)OCCCCOS(C)(=O)=O`, the half-maximal activity concentration (AC50) in test [9] is 5.25 µM (active); in test [4], 31.2 µM (active). In addition, the call in [10], in [1], in test [2] and in test [3] was inactive.

As to `CCc1cc(C(C)(C)C)c(O)c(C(C)(C)C)c1`, the outcome in [1], in [2] and in test [3] was inactive.

As to `Cc1ccc(S(=O)(=O)Oc2ccc(N=Nc3ccc(-c4ccc(N=Nc5c(O)ccc6cc(S(=O)(=O)O)cc(S(=O)(=O)O)c56)c(C)c4)cc3C)cc2)cc1`, the values for the AC50 in [1], in [2] and in test [3] were 17.4 µM (active), 7.03 µM (active) and 2.55 µM (active), respectively.

`CC(C)CCCCCCCCCCCCCCC(=O)O`: the call in test [1], in test [2] and in test [3] was inactive.

Regarding `COc1ccccc1N=Nc1c(S(=O)(=O)O)cc2cc(S(=O)(=O)O)cc(NC(C)=O)c2c1O`, the AC50 in test [1] was 13.8 µM (active). Besides, the compound was classed as inactive in test [2] and in test [3].

On to `O=c1c(O)c(-c2ccc(O)cc2)oc2cc(O)cc(O)c12`, for which the AC50 in test [1] was 34.3 µM (active); in [3], 4.77 µM (active). In addition, the result in test [2] was inactive.

As to `CC(C)NCC(O)COc1ccc(CC(N)=O)cc1` (stereo not given), the result in test [1] and in [2] was inactive.

As to `O=C(O)c1ccc(O)cc1`, the result in test [1], in test [2] and in [3] was inactive.

Take `Nc1ccc2cc(S(=O)(=O)O)cc(O)c2c1N=Nc1ccccc1C(F)(F)F`: the AC50 in [1] is 51.7 µM (active). The compound was classed as inactive in [3].

In the case of `C=CC(C)(O)CCC=C(C)C` (stereo not given), in test [4], the result was inactive.

In the case of `CCCCCCCCCCCCCCN(CCO)CCO`, the concentration at half-maximal activity (AC50) was 23.7 µM (active) in test [2] and 28.4 µM (active) in test [3].

In the case of `CCOC(=O)C1OC1c1ccccc1` (stereo not given), the compound was classed as inactive in test [2] and in test [3].

For `CCOC(=O)[C@@H](C)Oc1ccc(Oc2nc3ccc(Cl)cc3o2)cc1`, the half-maximal activity concentration (AC50) in [2] was 5.36 µM (active). Moreover, in [3], the compound was called inactive.

Turning to `O=P(O)(O)O`, the call in test [2] was inactive. Moreover, the concentration at half-maximal activity (AC50) in test [3] is 8.69 µM (active).

Regarding `CN1C(=O)c2ccccc2C1=O`, the result in test [2] and in [3] was inactive.

Turning to `c1ccc(Oc2ccccc2)cc1`, the call in test [2] was inactive.

In the case of `O=Cc1ccccc1S(=O)(=O)O`, in test [2], the AC50 is 1.24 µM (active). For the same compound, the outcome in test [3] was inactive.

In the case of `COCCOCCOCCO`, the compound was called inactive in test [2].

Source of the values: PubChem BioAssay (EPA / NIEHS).
